These results are taken from PubChem BioAssay.

SMILES strings stand for the structures. Calls of active or inactive are those of the source.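 The calls were made as follows: active = inhibition above 20% together with a positive visual image hit; inconclusive = visual image hit but inhibition not above 20%; inactive = no visual image hit.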

The assay in a line: inhibitors of TNFa-induced NFkB p65 translocation, primary screen, imaging, HUVEC, MLSMR starter and 10KST1 sets (AID 438).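 Also: compound added about 3h40 before a 20 min TNFalpha stimulation.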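 As to inhibition: signal is the nuclear over cytoplasmic p65 intensity ratio per well.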 Conditions: HUVEC TNFa-induced p65 nuclear translocation; cell count: measured here: nuclei count (cytotoxicity indicator), at 2.08 µM unless noted; inhibition: at 2 µM, stronger effect = higher value unless noted.
With `O=C(Cn1cc(C(=O)c2ccccc2)c2ccccc21)NCc1ccco1`, the cell count stood at 229 and the inhibition is -1.4% (inactive).
On the same counts, the results for `COc1ccc(C2NCc3ccc4c(c3-n3cccc32)OCO4)cc1O` (stereo not drawn) are 479 and 9.5% (inactive).
For the compound `Cn1c(C(=O)N2CCC3(CC2)OCCO3)cc2c(=O)n(C)c3ccccc3c21`, the inhibition was -0.2% (inactive) and the cell count was found to be 551.
On the same counts, the results for `O=C1C2CCCN2C(c2ccc(Cl)c(Cl)c2)N1c1ccccn1` (stereo not drawn) are -2.1% (inactive) and 499.
On the same counts, the results for `CC(=NCc1cccnc1)c1c(O)n(Cc2ccccc2)c(=O)[nH]c1=O` are 1.2% (inactive) and 421.
In the same order, the values of `O=C(c1ccc2nc3ccc(Cl)cc3c(=O)n2c1)N1CCC2(CC1)OCCO2` are -20.4% (inactive) and 758.
Regarding `COc1ccc(OC)c(C2=NOC(C(=O)N3CCC4(CC3)OCCO4)C2)c1` (stereo not drawn), the inhibition was -17.7% (inactive) and the cell count turned out to be 789.
In the same order, the values of `Cn1c(O)c(C=NCc2ccco2)c(=O)n(C)c1=O` are -3.8% (inactive) and 327.
Turning to `O=c1[nH]c(=O)n(Cc2ccccc2)c(O)c1C=NCCCO`, the cell count is 414 and the inhibition is -6.5% (inactive).
On the same counts, the results for `O=C(C1CCCN(S(=O)(=O)c2cccc3nsnc23)C1)N1CCC2(CC1)OCCO2` (stereo not drawn) are 815 and -0.7% (inactive).
In the same order, the values of `Nc1ccccc1C(=O)OC1CSC1` are 621 and -8.7% (inactive).
In the same order, the values of `Cc1cc(N2C(=O)C3CCCN3C2c2cccc(Cl)c2)no1` (stereo not drawn) are 465 and -3.9% (inactive).
Consider `COC(=O)c1c(C)n(Cc2ccc3c(c2)OCO3)c2ccc(O)cc12`, for which the cell count amounted to 598 and the inhibition is 2.2% (inactive).
On the same counts, the results for `NC(=O)CSP(=O)(c1ccccc1)c1ccccc1` are 427 and -3.5% (inactive).
In the same order, the values of `OCC12COC3c4ccccc4C(OC1)N32` (stereo not drawn) are 478 and -7.1% (inactive).
On the same counts, the results for `CCOC(=O)c1cccc([P+](=O)O)c1` are 570 and 0% (inactive).
On to `COc1ccccc1OCCCn1cc(C(=O)c2ccco2)c2ccccc21`, for which the inhibition is -2.5% (inactive) and the cell count amounted to 596.
On the same counts, the results for `Cc1cc(NC(=O)COC(=O)c2c(C)nn(Cc3ccccc3)c2Cl)no1` are 7.3% (inactive) and 346.
In the same order, the values of `CC(C)OC(=O)c1c(N)n(CC2CCCO2)c2nc3ccccc3nc12` (stereo not drawn) are -5.1% (inactive) and 470.
On the same counts, the results for `COC(=O)c1ccccc1-n1c(C)nc2ccccc2c1=O` are -4.4% (inactive) and 328.
Take `CC1CCN2c3nc4ccccn4c(=O)c3CC3(C(=O)N(C)C(=O)N(C)C3=O)C2C1` (stereo not drawn): the cell count was 459 and the inhibition was -8.6% (inactive).
On the same counts, the results for `CCN1CCN(c2ncnc3ccc(Br)cc23)CC1` are 207 and 2.1% (inactive).
In the same order, the values of `COCCOC(=O)C1=C(N)Oc2c(c(=O)oc3ccccc23)C1c1ccncc1` (stereo not drawn) are 329 and 2.2% (inactive).
In the same order, the values of `CSc1ccc(CNC2CN3CCC2CC3)cc1` (stereo not drawn) are 350 and 0.2% (inactive).
In the case of `CCOC(=O)C1CCCCC12C(C#N)=C(N)Oc1n[nH]c(C)c12` (stereo not drawn), the inhibition was -5.8% (inactive) and the cell count is 733.
In the case of `CC1(C)CC(=O)C=C(NCCN2CCN(C(=O)Cc3ccc(Cl)cc3)CC2)C1`, the cell count is 706 and the inhibition was -4.2% (inactive).
Turning to `COc1ccc(CCNC(=O)c2c(N)n(CCN3CCOCC3)c3nc4ccccc4nc23)cc1`, the inhibition was 9.5% (inactive) and the cell count was found to be 403.
On the same counts, the results for `CSc1ccc(C(=O)C(C)(C)N2CCOCC2)cc1` are -5.2% (inactive) and 401.
On the same counts, the results for `COc1ccccc1N1CCN(Cc2cccc(OC)c2O)CC1` are -6% (inactive) and 509.
In the same order, the values of `Cc1ccc(S(=O)(=O)Cc2ccc(C(=O)N3CCC4(CC3)OCCO4)o2)cc1` are -6.9% (inactive) and 602.
Consider `CCOc1ccc(Br)c(C2(O)CC(C)N(C)CC2C)c1` (stereo not drawn), for which the inhibition was -10.1% (inactive) and the cell count was determined as 607.
On the same counts, the results for `Cc1ccc(CS(=O)(=O)CCC(=O)N2CCC3(CC2)OCCO3)cc1` are 6% (inactive) and 463.
Turning to `NC(=O)OCCSc1nnc(-c2cccc(C(N)=S)c2)o1`, the inhibition was 3.5% (inactive) and the cell count turned out to be 330.
On the same counts, the results for `O=C(O)c1nonc1-c1nonc1C(=O)O` are -1.9% (inactive) and 195.

Broadly, the inhibition is the drop in the measured response relative to a control, in per cent.
